Compound activity from PubChem.
Shown are actives, neighbours in structure and some others; about 2.6% of the full set was active somewhere.
APOBEC3A inh: blocks human APOBEC3A ssDNA deamination; P31941; recombinant A3A, FAM/TAMRA ssDNA deamination fluorescence; inhibition, % at 20 µM; hit rate 0.41% among 330,000;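 active = at least 40% inhibition at 20 µM here, with at most 30% in a related deaminase screen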
Target sequence (P31941 whole entry, looked up): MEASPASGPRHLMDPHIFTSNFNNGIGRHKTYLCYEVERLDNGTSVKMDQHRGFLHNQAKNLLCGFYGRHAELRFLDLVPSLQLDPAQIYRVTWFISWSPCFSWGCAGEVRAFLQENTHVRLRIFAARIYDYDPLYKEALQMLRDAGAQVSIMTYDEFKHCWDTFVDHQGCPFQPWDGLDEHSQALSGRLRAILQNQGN
PHOSPHO1 block: blocks human PHOSPHO1 phosphatase activity. hit rate 1.1% among 290,000. Q8TCT1. recombinant PHOSPHO1, absorbance phosphatase assay. inhibition, % at 13.3 µM. AID 1565; in the data active = inhibition above about 60%
PABP polyA inh: PABP-poly(A) binding inhibition | calls only at 35 µM | PABP-poly(A) RNA binding, fluorescence polarization | P11940 | hit rate 1% among 290,000;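 also: calls also rest on retests at 20 µM and on dose response follow-up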
MLLE-PAM2 inh: blocks PAM2 peptide binding to the PABP1 MLLE domain; hit rate 0.36% among 360,000; GST-MLLE / FITC-PAM2 fluorescence polarization; AID 588489; inhibition, % at 20 µM; in the data active = inhibition above about 35%, passing the limit was not always enough
APOBEC3G inh: APOBEC3G (human) deaminase inhibition; Q9HC16; recombinant A3G, ssDNA deamination FAM/TAMRA fluorescence; inhibition, % at 20 µM; hit rate 0.28% among 330,000;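 active = inhibition of at least 40% at 20 µM, with no more than 30% in the related APOBEC3A deaminase screen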
eIF4H inh: inhibitors of RNA binding by human eIF4H | Q15056 | eIF4H fluorescence polarization binding assay | inhibition, % at 35 µM | hit rate 0.94% among 290,000;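 also: calls also rest on retests at 20 µM and on dose response follow-up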
APOBEC3A confirm: confirmation of human APOBEC3A DNA deaminase inhibitors | shares compounds with APOBEC3A inh | recombinant A3A, ssDNA deaminase UDG fluorescence assay | inhibition, % at 20 µM | hit rate 63% among 1,400 | AID 493151;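 active = inhibition reaching a set limit, 80% of the first screen's cutoff, at 20 µM in any replicate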
UDG ctr A3A: inhibits UDG, flagging false APOBEC3A inhibitors. shares compounds with APOBEC3A inh. UDG counterscreen, FAM/TAMRA uracil oligo fluorescence. inhibition, % at 20 µM. 1,000 tested, under 10 active. AID 504714
Of the large screens only hits and unclear results are named; the others gave an inactive call (follow-up assays come after a bar, where shown). Unless noted, no rule for the calls is given here.

CCOC(=O)CCN(C(=O)Nc1ccccc1)C1CCCCC1	none (no result: APOBEC3A inh, PHOSPHO1 block, PABP polyA inh, APOBEC3G inh, eIF4H inh)
O=C(COc1ccccc1F)N1N=C(c2cccs2)CC1c1ccco1 (stereo not given)	none (no result: PHOSPHO1 block, PABP polyA inh, eIF4H inh)
O=C1NC(=O)/C(=C\c2ccc(Br)o2)S1	APOBEC3A inh 55 | APOBEC3A confirm inactive
CC(=O)OCCn1c(C)[n+](CCOC(C)=O)c2cc(Cl)c(Cl)cc21	APOBEC3A inh 82 | APOBEC3A confirm 81 | UDG ctr A3A inactive
Cc1n(CC(O)COCc2ccccc2)c2ccccc2[n+]1C (stereo not given)	APOBEC3A inh 59 | APOBEC3A confirm 71 | UDG ctr A3A inactive
CCN(CC(=O)NCCCN1CCOCC1)S(=O)(=O)c1ccc(F)cc1	none
CCn1c(N2CCN(CC(=O)c3c(C)n(C)c4ccccc34)CC2)nc2c1c(=O)[nH]c(=O)n2C	APOBEC3A inh 49.3, PHOSPHO1 block 91.5 | APOBEC3A confirm inactive
CN(C)S(=O)(=O)c1ccc(C(=O)NCC[N+]2(C)CCCCCC2)o1	APOBEC3A inh 93 | APOBEC3A confirm 73 | UDG ctr A3A inactive
Cc1ccc(NC(=O)CSc2nnc(-c3cc(C)[nH]n3)n2N)c(C)c1	none
CCN1CCN(c2ccc(S(=O)(=O)N3CCCCC3)cc2NC(=O)CC(NC(C)=O)c2ccccc2)CC1 (stereo not given)	APOBEC3A inh 88 (no result: PHOSPHO1 block, PABP polyA inh, eIF4H inh) | APOBEC3A confirm 65 | UDG ctr A3A inactive
COc1ccc(C(=O)NCCCN2CCOCC2)cc1	APOBEC3A inh 72 | APOBEC3A confirm inactive | UDG ctr A3A inactive
CCn1c(SC)nnc1-c1nn(-c2ccccc2)ccc1=O	APOBEC3A inh 58 | APOBEC3A confirm 66 | UDG ctr A3A inactive
CCCCNC(=O)c1ccc(NC(C)=O)c(Cl)c1	none
O=C(OCC(=O)N1CCC(Cc2ccccc2)CC1)c1cncc(Br)c1	none (no result: PHOSPHO1 block, PABP polyA inh, eIF4H inh)
CC1CCN(C(=O)CCc2ccc(S(=O)(=O)NC(C)C)cc2)CC1	APOBEC3A inh 50.7 | APOBEC3A confirm inactive | UDG ctr A3A inactive
CCOC(=O)N1CCN(S(=O)(=O)N2CCCC(C(=O)NCCCN3CC(C)CC(C)C3)C2)CC1 (stereo not given)	none
C[N+]1(CCCOC(=O)C2(c3ccccc3)CCCC2)CCOCC1	APOBEC3A inh 85.1 | APOBEC3A confirm 69.3 | UDG ctr A3A inactive
Cc1cccc(C(=O)Oc2ccc(/C=N/NC(=O)c3cc(O)cc(O)c3)cc2)c1	APOBEC3A inh 69.2, PABP polyA inh active, eIF4H inh 99.3 | APOBEC3A confirm 77.2 | UDG ctr A3A inactive
C[N+]1(CC(=O)OCCCc2ccccc2)CCCC1	APOBEC3A inh 54.9 | APOBEC3A confirm 81.0 | UDG ctr A3A inactive
C/C=C/c1ccc(OCC(=O)Nc2ccc(C(N)=O)cc2)c(OC)c1	none
S=C(Nc1cccc2ccccc12)Nc1cccc2ccccc12	none (no result: APOBEC3A inh, PHOSPHO1 block, PABP polyA inh, APOBEC3G inh, eIF4H inh)
CC1(C(=O)O)CCN1C(=O)c1cccnc1Oc1ccccc1 (stereo not given)	none (no result: APOBEC3A inh, PHOSPHO1 block, PABP polyA inh, APOBEC3G inh, eIF4H inh)
Cc1cn([C@H]2C[C@H](O)[C@@H](CCC(=O)NCCc3ccc4ccccc4c3)O2)c(=O)[nH]c1=O	none (no result: APOBEC3A inh, PHOSPHO1 block, PABP polyA inh, APOBEC3G inh, eIF4H inh)
O=C(NNC(=O)c1cccc(-n2cccc2)c1)c1ccc(F)cc1	APOBEC3A inh 42 (no result: PHOSPHO1 block, PABP polyA inh, eIF4H inh) | APOBEC3A confirm 28 | UDG ctr A3A inactive
CSc1ccccc1NC(=O)CN(C)CC(=O)c1[nH]c(C)c(C(C)=O)c1C	APOBEC3A inh 67.8 (no result: PHOSPHO1 block, PABP polyA inh, eIF4H inh) | APOBEC3A confirm 50.2 | UDG ctr A3A inactive
CN(CCCS(=O)(=O)[O-])c1ccc(/C=C/c2ccc3ccccc3[n+]2C)cc1	APOBEC3A inh 58 | APOBEC3A confirm 68 | UDG ctr A3A inactive
CNc1cnc(-c2cccc(C(=O)N3CCOCC3)c2)cn1	none (no result: APOBEC3A inh, PHOSPHO1 block, PABP polyA inh, APOBEC3G inh, eIF4H inh)
C[N+](C)(C)CCCNC(=O)c1ccc(/C=N/O)nc1	APOBEC3A inh 41 | APOBEC3A confirm 72 | UDG ctr A3A inactive
O=c1c2ccccc2sc2nc(C3CCCCC3)n(Cc3ccco3)c(=O)c12	none (no result: APOBEC3A inh, APOBEC3G inh)
